According to PubChem BioAssay (Tox21):
Results filed as inconclusive are left out. A number with no mark means an inactive call. Activity calls are given as the source filed them. Calls come from the whole dose curve.

target: Beta-2 adrenergic receptor (Homo sapiens) (UniProt P07550); experiment: Adrenergic beta2 receptor (ADRB2) small molecule agonists, cell-based qHTS assay (AID 1963593); details: CHO-ADRB2 cells, cAMP HTRF, 30 min; series mostly up to 92.4 µM; activation: at the top concentration
Sequence (P07550 whole entry, looked up): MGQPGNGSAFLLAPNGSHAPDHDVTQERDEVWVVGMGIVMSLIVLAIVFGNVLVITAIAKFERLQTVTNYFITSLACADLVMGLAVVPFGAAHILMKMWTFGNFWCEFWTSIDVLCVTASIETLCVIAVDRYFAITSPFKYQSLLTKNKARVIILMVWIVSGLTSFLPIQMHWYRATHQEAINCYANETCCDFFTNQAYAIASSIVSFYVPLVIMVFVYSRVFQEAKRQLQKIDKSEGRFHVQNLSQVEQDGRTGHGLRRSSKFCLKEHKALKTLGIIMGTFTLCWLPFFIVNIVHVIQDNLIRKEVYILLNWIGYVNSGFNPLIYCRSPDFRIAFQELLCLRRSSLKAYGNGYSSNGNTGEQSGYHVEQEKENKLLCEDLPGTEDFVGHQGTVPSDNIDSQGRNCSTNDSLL
Excerpt: National Center for Advancing Translational Sciences [NCATS]
Division of Preclinical Innovation [DPI]
U.S. Environmental Protection Agency [EPA]
National Institutes of Environmental Health Sciences [NIEHS]
National Toxicology Program [NTP]
U.S. Food and Drug Administration [FDA]
Beta adrenergic receptors (Beta-ARs) belong to the G-protein coupled receptor (GPCR) superfamily, includes three subtypes - beta1, beta2, and beta3. Beta1-AR is the predominant receptor subtype expressed in the heart, and beta2-AR is expressed in the kidney, lung, blood vessel and in the heart, and beta3 is found in the adipocytes. Beta1 and 2 ARs couple to Gs protein and elevate cyclic adenosine mono phosphate (cAMP), which activates protein kinase A and leads to the downstream signaling responsible for the physiological actions. Beta-AR agonists or antagonists are the most prescribed therapeutic agents for heart failure and asthma, and these were one of the first target receptors for the rational drug design. Tox21 10K compound library was screened using the cAMP-Gs dynamic assay (Cisbio Bioassays, Shelton, CT) to identify agonists/antagonists of the Gs-coupled human adrenergic, beta2 receptor (ADRB2) in the CHO-ADRB2 cell line (Codex BioSolutions, Inc. Gaithersburg, MD), which stably over-expresses ADRB2. The principle of cAMP-Gs dynamic assay is based on HTRF technology, which facilitates the fluorescence resonance energy transfer (FRET) between donor Europium cryptate and acceptor d2-labeled cAMP. The cAMP generated within cells competes with the red acceptor, d2-labled cAMP, for binding to the monoclonal anti-cAMP-cryptate (Europium donor). An increase in intracellular cAMP leads to the disruption of FRET signal, and the signal is inversely proportional to the cAMP concentration. Isoproterenol HCl (Sigma-Aldrich, St. Louis, MO) was used as a positive control in the screening.
Tox21 Assay Protocol Summary:
CHO-ADRB2 cells were dispensed at 1,000/well in 4uL assay medium into white/solid 1536-well plates (Greiner Bio-One North America Inc., Monroe, NC) using a Multidrop Combi dispenser (ThermoFisher Scientific, Waltham, MA). The assay plates were incubated at 37C and 5% CO2 for an overnight (18-20hr). Then positive control and test compounds dissolved in DMSO were transferred to the assay plates at 23nL using a Pintool station (Wako, San Diego, CA). Following the compound and positive control transfer, 1uL stimulation mix containing 100uM IBMX and 25uM Ro-20-1724 was added to each well of the assay plates using BioRAPTR Flying Reagent Dispenser (FRD, Beckman Coulter, Brea, CA). The assay plates were incubated at room temperature for 0.5hr. Then 2.5ul each d2-labled cAMP and anti-cAMP-cryptate solutions were added separately to each well of the assay plates using an FRD and the assay plates were incubated at room temperature for 1hr.
% is set by controls: 0 for no effect and ±100 for the full control effect.

| SMILES | activation | Potency |
| --- | --- | --- |
| c1ccc(-c2ccccc2)cc1 | -13.6% | – |
| COS(=O)(=O)OC | 7.6% | – |
| CCC1(c2ccc(N)cc2)CCC(=O)NC1=O (stereo not given) | – | inactive |
| CCC(=O)O[C@@H]1C=C2CCC3C(CCC4(C)C3CC[C@@H]4OC(=O)CC)C2CC1 (stereo not given in full) | 16.5% [at 42.5 µM] | – |
| NC(=O)CCl | 4.15% | – |
| C=CC(=O)OCCCCCC(C)C | 16.8% | – |
| CCOP(=O)(OCC)Oc1ccc([N+](=O)[O-])cc1 | 3.45% | – |
| Nc1ccc(-c2ccc(N)c(Cl)c2)cc1Cl | – | inactive |
| CCCCN(CCCC)SN(C)C(=O)Oc1cccc2c1OC(C)(C)C2 | -28.8% | – |
| Cc1cc(Cl)ccc1N=CN(C)C | -25.4% | – |
| COC(C)(C)C | -11% | – |
| CN1C(=O)NC(=O)C(C)(C2=CCCCC2)C1=O (stereo not given) | 18.3% [at 42.5 µM] | – |
| OCc1ccco1 | 8.21% | – |
| CN(C)c1ccc(C(=O)c2ccc(N(C)C)cc2)cc1 | -10.7% | – |
| CC(=O)CC(c1ccc(Cl)cc1)c1c(O)c2ccccc2oc1=O (stereo not given) | 0.52% | – |
| O=P(OCCCl)(OCCCl)OCCCl | -9.23% | – |
| c1ccc(P(c2ccccc2)c2ccccc2)cc1 | -0.313% | – |
| Nc1ccc(Cl)cc1N | -39.7% | – |
| O=C(O)c1cc(Oc2ccc(C(F)(F)F)cc2Cl)ccc1[N+](=O)[O-] | – | inactive |
| Nc1cnn(-c2ccccc2)c(=O)c1Cl | -1.2% | – |

| SMILES | activation | Potency |
| --- | --- | --- |
| Cn1c(N)nc2c3cccnc3ccc21 | -37.7% | – |
| O=C(Cl)OCCOCCOC(=O)Cl | -3.51% | – |
| ClCc1ccccn1 | – | inactive |
| C=CC#N | – | inactive |
| Nc1ccncc1 | 6.38% [at 42.5 µM] | – |
| CC[N+]1(C)CCCC1 | – | inactive |
| CCCCC(CC)COC(=O)Cl (stereo not given) | – | inactive |
| ClCCBr | -24.5% | – |
| C[N+](C)(C)Cc1ccccc1 | -10.1% | – |
| CCN(CC)C(=S)S | – | inactive |
| Nc1ncc([N+](=O)[O-])s1 | – | inactive |
| C=C(C)C(=O)OCC(CC)CCCC (stereo not given) | 4.31% | – |
| c1ccc(NNc2ccccc2)cc1 | 7.75% | – |
| C=C(C)C(=O)OCC1CO1 (stereo not given) | – | inactive |
| CCN(CC)C(=O)/C(Cl)=C(\C)OP(=O)(OC)OC | 5.61% | – |
| CC(C)C#N | – | inactive |
| Oc1c(Cl)c(Cl)c(Cl)c(Cl)c1Cl | -1.41% | – |
| COP(=S)(OC)SCn1nnc2ccccc2c1=O | -7.77% | – |
| COc1ccc(N)cc1 | – | inactive |
| CCC/C=N/O | -24.7% | – |
